Records with an inconclusive call do not appear. Activity calls are given as the source filed them. Rule for the calls: active = hit-call score of the fitted dose curve at least 0.9, where 1 is the maximum; inconclusive = response in the unintended direction; inactive = score below 0.9.
The compounds below were run on sulfotransferase (SULT2A), SULT2A1 (gene 6822) (assay: CLD_SULT2A_24hr: CellzDirect (CLD) Gene Expression Assay for sulfotransferase (SULT2A) at 24 hours (AID 2283694);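 for AC50: potency for increased SULT2A1 mRNA level as induction over DMSO baseline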).
Method: CLD_24hr is a cell-based, multiplexed-readout assay that uses hepatocyte, a human liver primary cell, with measurements taken at 24 hours after chemical dosing in a 96-well plate.CLD_SULT2A_24hr is one of 16 assay component(s) measured or calculated from the CLD_24hr assay. It is designed to make measurements of mRNA induction, a form of inducible reporter, as detected with chemiluminescence signals by Quantitative Nuclease Protection Assay (qNPA) technology.Data from the assay component CLD_SULT2A_24hr was analyzed at the endpoint, CLD_SULT2A_24hr, in the positive analysis fitting direction relative to DMSO as the negative control and baseline of activity. Using a type of inducible reporter, gain-of-signal activity can be used to understand changes in the reporter gene as they relate to the gene SULT2A1. Furthermore, this assay endpoint can be referred to as a primary readout. To generalize the intended target to other relatable targets, this assay endpoint is annotated to the transferase intended target family, where subfamily is sulfotransferase.
Human hepatocyte cultures were treated daily for two consecutive days with fresh dosing solutions containing appropriate concentrations of the 320 ToxCast chemicals (chemical identities were blinded to CellzDirect and other ToxCast collaborators), vehicle control (0.2% DMSO), and positive control inducers as summarized in Table 1. Due to the large number of treatment groups and chemicals examined, the ToxCast chemicals were divided into two groups (spanning two independent cultures of hepatocytes from separate donor preparations (Hu778: ToxCast plates 1 and 2; Hu776: ToxCast plates 3 and 4). Each preparation of human hepatocyte cultures was treated with respective vehicle control, medium only control, set of six positive controls/reference chemicals for the five hepatic receptor pathways, and a subset of eight of the ToxCast chemicals (indoxacarb, pyrithiobac-sodium, norflurazon, cyhalofop-butyl, methomyl, thiram, acetochlor, and propiconazole). These replicate data, coupled with internal replicates designed within the blinded ToxCast chemical library, provided additional data to evaluate interindividual differences between hepatocyte preparations and their potential impact on chemical profiles.Cell morphology and integrity were evaluated using phase-contrast microscopy as an indicator of hepatocyte cell health (Tyson & Green, 1987). Cultures for each treatment group (i.e., media, vehicle [0.2% DMSO], positive control inducers [multiple concentrations], and the ToxCast chemicals [multiple concentrations]) were observed and cell morphology was assessed relative to vehicle control cultures at each harvest time point (0, 6, 24, or 48 h). […] Images were evaluated at the conclusion of the study to assess changes in cell integrity and account for the effects of chemical exposure on uncharacteristic changes in concentration-dependent gene expression profiles. The results from these determinations of apparent cytotoxicity were annotated (yes/no) alongside the corresponding qNPA data for reference.At the conclusion of each treatment period, hepatocyte cultures (96-well) were washed with 1 volume of HBSS, lysed by addition of 25 ul ArrayPlate lysis buffer (HTG, Tucson, AZ), and 70 ul/well of Denaturation Oil, denatured by incubation at 95C for 10 min, and frozen at approximately -70C until analysis by nuclease protection assay (qNPA) (Roberts et al., 2007). For qNPA analysis, cell lysates were thawed at 50C for approximately 30 min, qNPA probes were added, and samples were incubated at 95C for 10 min to begin the detection process by denaturing the target RNA, dissociating the duplexes and secondary structure hybridization. At the conclusion of the hybridization period, S1 nuclease reagent was added to each sample to digest all nonprotected nucleotides at 50C for 60-90 min. […]

SMILES	outcome	AC50
CCSC(=O)N1CCCCCC1	inactive	–
CCCCOCN(C(=O)CCl)c1c(CC)cccc1CC	inactive	–
OC(c1ccc(Cl)cc1)(c1ccc(Cl)cc1)C(Cl)(Cl)Cl	–	20 µM (active)
COP(=O)(OC)O/C(C)=C/C(=O)N(C)C	inactive	–
CC1(C)CON(Cc2ccccc2Cl)C1=O	inactive	–
COCC(C)N(C(=O)CCl)c1c(C)csc1C (stereo not given)	inactive	–
CS(=O)(=O)c1cc(C(F)(F)F)ccc1C(=O)c1cnoc1C1CC1	inactive	–
CO/N=C(/C1=NOCCO1)c1ccccc1Oc1ncnc(Oc2ccccc2Cl)c1F	inactive	–
CCOP(=S)(OCC)Oc1nc(Cl)n(C(C)C)n1	inactive	–
COP(=S)(OC)SCn1nnc2ccccc2c1=O	inactive	–
CCCN(CC)CC1COC2(CCC(C(C)(C)C)CC2)O1 (stereo not given)	–	3.97 µM (active)
CSC(=O)c1c(C(F)F)nc(C(F)(F)F)c(C(=O)SC)c1CC(C)C	–	7.07 µM (active)
CCCC(=NOCC)C1=C(O)CC(CC(C)SCC)CC1=O (stereo not given)	inactive	–
CC1(C)CCC(=Cc2ccc(Cl)cc2)C1(O)Cn1cncn1 (stereo not given)	inactive	–
C=C(C)CN(CC)c1c([N+](=O)[O-])cc(C(F)(F)F)cc1[N+](=O)[O-]	inactive	–
CCNP(=S)(OC)O/C(C)=C/C(=O)OC(C)C (stereo not given)	inactive	–
CCN(CC)C(=O)C(C)Oc1cccc2ccccc12 (stereo not given)	inactive	–
Cc1cnc(C2=NC(C)(C(C)C)C(=O)N2)c(C(=O)O)c1 (stereo not given)	inactive	–
CC(C)=CC1C(C(=O)OCc2coc(Cc3ccccc3)c2)C1(C)C (stereo not given)	inactive	–
COC(=O)N(C(=O)N1CO[C@@]2(C(=O)OC)Cc3cc(Cl)ccc3C2=N1)c1ccc(OC(F)(F)F)cc1	inactive	–

SMILES	outcome	AC50
COCc1cnc(C2=NC(C)(C(C)C)C(=O)N2)c(C(=O)O)c1 (stereo not given)	inactive	–
O=C(O)c1c(Cl)ccc2cc(Cl)cnc12	inactive	–
O=c1n(Cl)c(=O)n(Cl)c(=O)n1Cl	inactive	–
COC(=O)NS(=O)(=O)c1ccc(N)cc1	inactive	–
Cc1nc(N(C)C)nc(OC(=O)N(C)C)c1C	inactive	–
COc1ccc(-c2ccccc2)cc1NNC(=O)OC(C)C	–	33.5 µM (active)
CN=C=S	inactive	–
Clc1cccc(C(Cl)(Cl)Cl)n1	inactive	–
CC(C)Oc1cccc(NC(=O)c2ccccc2C(F)(F)F)c1	inactive	–
COC(=O)c1c(C(F)F)nc(C(F)(F)F)c(C2=NCCS2)c1CC(C)C	–	20 µM (active)
COc1cc(Cl)c(OC)cc1Cl	inactive	–
CC(C)NC(=O)N1CC(=O)N(c2cc(Cl)cc(Cl)c2)C1=O	inactive	–
CC(C)Nc1nc(Cl)nc(NC(C)C)n1	inactive	–
CC1(C)C(C=C(Cl)Cl)C1C(=O)OC(C#N)c1cccc(Oc2ccccc2)c1 (stereo not given)	inactive	–
CC(C)C1(C)N=C(c2ncccc2C(=O)O)NC1=O (stereo not given)	inactive	–
Nc1c(Cl)c(Cl)nc(C(=O)O)c1Cl	inactive	–
Cn1c(-c2ccccc2)cc(-c2ccccc2)[n+]1C	–	8.08 µM (active)
Cc1cc(C)nc(Nc2ccccc2)n1	inactive	–
CCCCC(C#N)(Cn1cncn1)c1ccc(Cl)cc1 (stereo not given)	inactive	–
CC1(C)C(C(=O)OC(C#N)c2cccc(Oc3ccccc3)c2)C1(C)C (stereo not given)	inactive	–
